# PubChem BioAssay (EPA / NIEHS)
# Records with an inconclusive call do not appear. The source made the active and inactive calls. The calls were made as follows: active = hit-call score of the fitted dose curve at least 0.9, where 1 is the maximum; inconclusive = response in the unintended direction; inactive = score below 0.9.
# Tested on: rat Monoamine Oxidase, MAO-A, Central (MAOAC), gene 29253
# Test: NVS_ENZ_rMAOAC: NovaScreen (NVS) Enzymatic Assay for rat Monoamine Oxidase, MAO-A, Central (MAOAC) (AID 2283243);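 also: potency refers to inhibition seen as signal drop below DMSO baseline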
# Summary of the method: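 Rat brain tissue extract used as enzyme source in a cell-free radiometric assay, read by scintillation counting 1.5 hours after dosing. Loss of signal relative to DMSO baseline scored; primary screen at 25 uM in duplicate, actives followed up in concentration series.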
row,SMILES,AC50
1,Nc1ccc2ccccc2c1,19.4 µM (active)
2,Oc1ccc(I)cc1,19.9 µM (active)
3,Cc1ccc2c(c1N)C(=O)c1ccccc1C2=O,25 µM (active)
4,CC(=O)c1ccc(-c2ccccc2)cc1,18.6 µM (active)
5,Nc1ccc([N+](=O)[O-])cc1Cl,15.1 µM (active)
6,c1ccc2c(c1)Nc1ccccc1S2,9.71 µM (active)
7,CCOC(=O)c1ccccc1C(=O)OCC,15.2 µM (active)
8,CCOP(=S)(OCC)SCS(=O)(=O)CC,7.29 µM (active)

# Tested on: guinea pig Leukotriene B4 Receptor (LTB4), gene 100379538
# Test: NVS_GPCR_gLTB4: NovaScreen (NVS) G Protein-Coupled Receptor Assay for guinea pig Leukotriene B4 Receptor (LTB4) (AID 2283247)
# Description: (§1) NVS_GPCR_gLTB4 is a biochemical, single-readout assay that uses extracted gene-proteins from Guinea pig spleen membranes in a tissue-based cell-free assay. Measurements were taken 2 hours after chemical dosing in a 48-well plate.NVS_GPCR_gLTB4 is one of one assay component(s) measured or calculated from the NVS_GPCR_gLTB4 assay. It is designed to make measurements of radioligand binding, a form of binding reporter, as detected with scintillation counting signals by Filter-based radiodetection technology.Data from the assay component NVS_GPCR_gLTB4 was analyzed into 1 assay endpoint. This assay endpoint, NVS_GPCR_gLTB4, was analyzed in the positive analysis fitting direction relative to DMSO as the negative control and baseline of activity. Using a type of binding reporter, loss-of-signal activity can be used to understand changes in the binding as they relate to the gene Ltb4r. Furthermore, this assay endpoint can be referred to as a primary readout, because the performed assay has only produced 1 assay endpoint. To generalize the intended target to other relatable targets, this assay endpoint is annotated to the gpcr intended target family, where the subfamily is rhodopsin-like receptor.
# Binding assays used specific radioligands (tritiated, iodinated) with non-radioactive competitive displacement ligands in agonist or antagonist protocols (as indicated) and various reference compounds and inhibitors to titrate specific binding to receptors and transporters. Most enzyme assays (CYPs, kinases, phosphatases, proteases, HDACs) used recombinant protein and specific substrates (fluorescence mostly, some colorimetric and radioactive) and inhibitors, followed by a biochemical separation of substrate and product. All assays for the biochemical HTS were initially run in duplicate at a single concentration (10 uM for CYP450 assays and 25 uM for all others). […]
SMILES,outcome,AC50
CSC(C)(C)C=NO,inactive,–
CCC(C)(C)c1ccc(O)cc1,–,25 µM (active)
O=C(O)C1C(C(=O)O)C2(Cl)C(Cl)=C(Cl)C1(Cl)C2(Cl)Cl (configuration not stated),–,2.88 µM (active)

# Target: guinea pig Opioid, Kappa 1 Receptor (OpiateK), OPRK1 (gene 100135587) (UniProt P41144)
# Test: NVS_GPCR_gOpiateK: NovaScreen (NVS) G Protein-Coupled Receptor Assay for guinea pig Opioid, Kappa 1 Receptor (OpiateK) (AID 2283252);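 also: radioligand displacement from kappa opioid receptor in guinea pig cerebellar membranes; active means reduced radioligand binding relative to DMSO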
# Description: as §1, with “NVS_GPCR_gOpiateK” for “NVS_GPCR_gLTB4”, “cerebellar” for “spleen”, “plate.NVS_GPCR_gOpiateK” for “plate.NVS_GPCR_gLTB4”, “NVS_GPCR_gOpiateK,” for “NVS_GPCR_gLTB4,”, “Oprk1.” for “Ltb4r.”
# Binding assays used specific radioligands (tritiated, iodinated) with non-radioactive competitive displacement ligands in agonist or antagonist protocols (as indicated) and various reference compounds and inhibitors to titrate specific binding to receptors and transporters. Most enzyme assays (CYPs, kinases, phosphatases, proteases, HDACs) used recombinant protein and specific substrates (fluorescence mostly, some colorimetric and radioactive) and inhibitors, followed by a biochemical separation of substrate and product. All assays for the biochemical HTS were initially run in duplicate at a single concentration (10 uM for CYP450 assays and 25 uM for all others). […] Each assay was run with positive and negative controls, and concurrent controls on every plate. […]
# Chain of guinea pig Opioid, Kappa 1 Receptor (OpiateK), OPRK1 (gene 100135587) (P41144 whole entry, looked up): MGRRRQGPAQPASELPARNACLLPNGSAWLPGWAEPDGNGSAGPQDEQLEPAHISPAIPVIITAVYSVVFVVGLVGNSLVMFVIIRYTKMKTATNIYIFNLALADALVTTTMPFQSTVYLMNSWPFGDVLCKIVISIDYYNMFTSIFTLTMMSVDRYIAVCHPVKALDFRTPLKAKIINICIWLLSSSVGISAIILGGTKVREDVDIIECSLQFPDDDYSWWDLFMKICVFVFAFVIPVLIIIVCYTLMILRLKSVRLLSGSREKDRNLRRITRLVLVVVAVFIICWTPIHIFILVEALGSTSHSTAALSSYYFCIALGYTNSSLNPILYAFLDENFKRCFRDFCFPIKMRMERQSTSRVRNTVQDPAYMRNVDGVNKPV
SMILES,AC50,outcome
Cc1cc(C)c(C(=O)P(=O)(c2ccccc2)c2ccccc2)c(C)c1,25 µM (active),–
CCCCOCCOP(=O)(OCCOCCCC)OCCOCCCC,16.5 µM (active),–
CSC(C)(C)C=NO,–,inactive

# Target: human Adenosine A1 Receptor (AdoRA1), ADORA1 (gene 134) (UniProt P30542)
# Test: NVS_GPCR_hAdoRA1: NovaScreen (NVS) G Protein-Coupled Receptor Assay for human Adenosine A1 Receptor (AdoRA1) (AID 2283254)
# Summary of the method: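 Each chemical is first tested twice at 25 uM, actives later in dilution series, against a radioligand bound to human cortex membranes; after 1 h, filter-retained counts are compared with DMSO controls, lower signal indicating displacement.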
# Chain of human Adenosine A1 Receptor (AdoRA1), ADORA1 (gene 134) (P30542 whole entry, looked up): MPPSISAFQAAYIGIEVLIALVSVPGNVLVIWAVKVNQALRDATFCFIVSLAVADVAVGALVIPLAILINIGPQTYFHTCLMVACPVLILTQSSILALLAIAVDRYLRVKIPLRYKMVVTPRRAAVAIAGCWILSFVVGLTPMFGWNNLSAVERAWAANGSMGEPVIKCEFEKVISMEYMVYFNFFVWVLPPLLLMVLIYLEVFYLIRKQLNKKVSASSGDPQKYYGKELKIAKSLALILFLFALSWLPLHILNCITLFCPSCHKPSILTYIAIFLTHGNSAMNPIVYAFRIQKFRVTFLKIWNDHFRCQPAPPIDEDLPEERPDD
SMILES,outcome,AC50
CCNc1nc(Cl)nc(NC(C)(C)C)n1,inactive,–
Cc1cc(C)c(C(=O)P(=O)(c2ccccc2)c2ccccc2)c(C)c1,–,36 µM (active)
Cc1ccc2c(c1N)C(=O)c1ccccc1C2=O,–,16.3 µM (active)
CSC(C)(C)C=NO,inactive,–

# Target: human Adenosine A2a Receptor (AdoRA2a), ADORA2A (gene 135) (UniProt P29274)
# Test: NVS_GPCR_hAdoRA2a: NovaScreen (NVS) G Protein-Coupled Receptor Assay for human Adenosine A2a Receptor (AdoRA2a) (AID 2283256)
# Summary of the method: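 Radioligand displacement on HEK293-derived membrane protein, cell-free; filter-based scintillation counting 1.5 hours after dosing, loss of signal vs DMSO. Single-point duplicate screen at 25 uM, actives retested in concentration series.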
# Chain of human Adenosine A2a Receptor (AdoRA2a), ADORA2A (gene 135) (P29274 whole entry, looked up): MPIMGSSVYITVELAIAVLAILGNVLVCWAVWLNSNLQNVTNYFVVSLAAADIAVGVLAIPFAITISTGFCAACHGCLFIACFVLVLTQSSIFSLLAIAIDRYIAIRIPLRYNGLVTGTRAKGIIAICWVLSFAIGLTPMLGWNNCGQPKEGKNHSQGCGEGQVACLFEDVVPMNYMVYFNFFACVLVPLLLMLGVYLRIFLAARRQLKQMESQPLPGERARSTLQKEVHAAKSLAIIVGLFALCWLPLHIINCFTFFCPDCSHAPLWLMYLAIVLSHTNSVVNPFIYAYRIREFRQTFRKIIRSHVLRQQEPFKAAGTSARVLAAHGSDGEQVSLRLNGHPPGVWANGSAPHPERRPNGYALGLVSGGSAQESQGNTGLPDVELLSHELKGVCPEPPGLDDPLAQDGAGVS
SMILES,AC50,outcome
Cc1ccc2c(c1N)C(=O)c1ccccc1C2=O,4.77 µM (active),–
CSC(C)(C)C=NO,–,inactive
N#Cc1c(-c2ccc(Cl)cc2)[nH]c(C(F)(F)F)c1Br,–,inactive
O=[N+]([O-])c1cc(Cl)ccc1Cl,–,inactive
